From ChEMBL document CHEMBL1961873, “Compounds: GSK PKIS; Assays: Nanosyn kinase panel” (2012)

Assays:
[1] = molecular target: T1, Tyrosine-protein kinase ITK/TSK (Homo sapiens) (UniProt Q08881); conditions: at 1 µM;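 further: values are mean percent inhibition of ITK from the GSK PKIS screen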
T1 sequence (whole entry): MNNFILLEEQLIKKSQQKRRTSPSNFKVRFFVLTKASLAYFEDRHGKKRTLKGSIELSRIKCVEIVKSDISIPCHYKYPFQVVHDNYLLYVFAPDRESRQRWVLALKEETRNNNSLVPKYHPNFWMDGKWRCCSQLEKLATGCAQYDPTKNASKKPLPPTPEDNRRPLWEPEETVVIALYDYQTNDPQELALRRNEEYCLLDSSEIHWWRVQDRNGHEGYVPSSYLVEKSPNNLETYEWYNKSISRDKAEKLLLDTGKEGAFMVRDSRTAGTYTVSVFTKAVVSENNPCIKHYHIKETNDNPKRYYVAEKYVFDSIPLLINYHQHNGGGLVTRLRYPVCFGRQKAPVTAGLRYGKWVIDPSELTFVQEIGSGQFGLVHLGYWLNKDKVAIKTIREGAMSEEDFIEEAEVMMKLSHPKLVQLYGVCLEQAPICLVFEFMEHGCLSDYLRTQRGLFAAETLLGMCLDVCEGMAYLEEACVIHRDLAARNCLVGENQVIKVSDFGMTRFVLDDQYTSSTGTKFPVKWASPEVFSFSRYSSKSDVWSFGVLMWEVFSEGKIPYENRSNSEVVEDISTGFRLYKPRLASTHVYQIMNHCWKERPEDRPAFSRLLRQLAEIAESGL

[2] = molecular target: Tyrosine-protein kinase JAK1 (Homo sapiens) (UniProt P23458); conditions: at 0.1 µM
[3] = molecular target: Tyrosine-protein kinase JAK1 (Homo sapiens) (UniProt P23458); conditions: at 1 µM
[4] = molecular target: Tyrosine-protein kinase JAK2 (Homo sapiens) (UniProt O60674); conditions: at 0.1 µM
Tyrosine-protein kinase JAK2 (Homo sapiens), sequence (O60674 whole entry): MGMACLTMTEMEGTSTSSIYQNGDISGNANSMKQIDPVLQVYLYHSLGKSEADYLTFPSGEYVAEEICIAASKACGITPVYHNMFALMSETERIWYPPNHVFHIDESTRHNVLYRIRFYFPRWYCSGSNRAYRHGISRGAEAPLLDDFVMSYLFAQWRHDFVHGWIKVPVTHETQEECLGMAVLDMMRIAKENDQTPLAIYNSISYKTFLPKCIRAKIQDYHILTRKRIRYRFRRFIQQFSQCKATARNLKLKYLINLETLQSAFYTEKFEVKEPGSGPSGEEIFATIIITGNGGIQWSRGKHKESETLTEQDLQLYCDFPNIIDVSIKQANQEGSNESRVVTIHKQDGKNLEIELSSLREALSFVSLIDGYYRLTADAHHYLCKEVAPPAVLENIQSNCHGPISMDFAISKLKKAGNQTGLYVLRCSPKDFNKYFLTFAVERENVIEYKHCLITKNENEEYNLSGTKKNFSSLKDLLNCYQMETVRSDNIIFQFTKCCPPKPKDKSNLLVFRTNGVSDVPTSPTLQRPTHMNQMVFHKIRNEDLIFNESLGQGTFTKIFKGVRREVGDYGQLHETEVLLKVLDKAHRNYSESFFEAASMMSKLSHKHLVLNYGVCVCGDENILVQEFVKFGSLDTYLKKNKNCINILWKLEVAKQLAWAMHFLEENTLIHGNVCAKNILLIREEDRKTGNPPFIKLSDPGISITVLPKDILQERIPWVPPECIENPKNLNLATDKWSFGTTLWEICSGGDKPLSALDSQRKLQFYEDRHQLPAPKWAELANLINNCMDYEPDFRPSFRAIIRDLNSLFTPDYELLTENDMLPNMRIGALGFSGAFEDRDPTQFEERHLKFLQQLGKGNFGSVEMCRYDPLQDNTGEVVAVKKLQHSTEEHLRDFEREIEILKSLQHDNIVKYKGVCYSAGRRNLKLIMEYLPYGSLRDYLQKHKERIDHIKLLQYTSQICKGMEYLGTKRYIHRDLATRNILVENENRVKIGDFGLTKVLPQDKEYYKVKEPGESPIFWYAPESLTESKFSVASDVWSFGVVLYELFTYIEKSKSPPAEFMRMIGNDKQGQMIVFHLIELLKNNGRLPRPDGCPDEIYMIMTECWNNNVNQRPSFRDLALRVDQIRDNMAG

[5] = molecular target: Tyrosine-protein kinase JAK2 (Homo sapiens) (UniProt O60674); conditions: at 1 µM
[6] = molecular target: T2, Tyrosine-protein kinase JAK3 (Homo sapiens) (UniProt P52333); conditions: at 0.1 µM
T2 sequence (whole entry): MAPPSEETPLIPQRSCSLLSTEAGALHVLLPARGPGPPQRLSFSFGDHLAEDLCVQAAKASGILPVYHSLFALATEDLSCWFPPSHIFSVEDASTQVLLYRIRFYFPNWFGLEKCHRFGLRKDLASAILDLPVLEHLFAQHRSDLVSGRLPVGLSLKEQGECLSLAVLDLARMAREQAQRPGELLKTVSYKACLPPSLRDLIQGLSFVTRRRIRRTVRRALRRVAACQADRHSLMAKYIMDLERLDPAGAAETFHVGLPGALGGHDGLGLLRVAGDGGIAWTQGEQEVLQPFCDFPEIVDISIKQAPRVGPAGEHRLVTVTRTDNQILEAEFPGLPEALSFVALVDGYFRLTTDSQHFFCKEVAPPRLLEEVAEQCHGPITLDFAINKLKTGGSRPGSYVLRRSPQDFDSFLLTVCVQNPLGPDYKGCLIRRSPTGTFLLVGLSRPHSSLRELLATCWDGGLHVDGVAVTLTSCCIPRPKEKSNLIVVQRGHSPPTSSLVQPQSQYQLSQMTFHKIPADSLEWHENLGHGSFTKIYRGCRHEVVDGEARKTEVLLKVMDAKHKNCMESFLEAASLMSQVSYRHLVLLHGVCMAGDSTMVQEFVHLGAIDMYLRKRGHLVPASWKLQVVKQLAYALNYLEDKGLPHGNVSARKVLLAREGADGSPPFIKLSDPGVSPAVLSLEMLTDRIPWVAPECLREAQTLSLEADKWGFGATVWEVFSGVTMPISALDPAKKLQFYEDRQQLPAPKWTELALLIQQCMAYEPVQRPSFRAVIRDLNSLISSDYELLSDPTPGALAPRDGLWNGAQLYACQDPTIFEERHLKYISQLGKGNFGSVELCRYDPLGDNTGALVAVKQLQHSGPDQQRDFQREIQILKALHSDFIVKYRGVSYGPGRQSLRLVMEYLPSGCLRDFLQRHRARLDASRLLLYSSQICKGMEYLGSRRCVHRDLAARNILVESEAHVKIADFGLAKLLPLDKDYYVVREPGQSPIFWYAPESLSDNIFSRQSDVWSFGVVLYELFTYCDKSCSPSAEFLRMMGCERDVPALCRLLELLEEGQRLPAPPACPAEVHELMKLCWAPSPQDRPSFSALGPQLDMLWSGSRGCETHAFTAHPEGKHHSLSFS

[7] = molecular target: T2, Tyrosine-protein kinase JAK3 (Homo sapiens); conditions: at 1 µM
[8] = molecular target: Vascular endothelial growth factor receptor 2 (Homo sapiens) (UniProt P35968); conditions: at 0.1 µM
Vascular endothelial growth factor receptor 2 (Homo sapiens), sequence (P35968 whole entry): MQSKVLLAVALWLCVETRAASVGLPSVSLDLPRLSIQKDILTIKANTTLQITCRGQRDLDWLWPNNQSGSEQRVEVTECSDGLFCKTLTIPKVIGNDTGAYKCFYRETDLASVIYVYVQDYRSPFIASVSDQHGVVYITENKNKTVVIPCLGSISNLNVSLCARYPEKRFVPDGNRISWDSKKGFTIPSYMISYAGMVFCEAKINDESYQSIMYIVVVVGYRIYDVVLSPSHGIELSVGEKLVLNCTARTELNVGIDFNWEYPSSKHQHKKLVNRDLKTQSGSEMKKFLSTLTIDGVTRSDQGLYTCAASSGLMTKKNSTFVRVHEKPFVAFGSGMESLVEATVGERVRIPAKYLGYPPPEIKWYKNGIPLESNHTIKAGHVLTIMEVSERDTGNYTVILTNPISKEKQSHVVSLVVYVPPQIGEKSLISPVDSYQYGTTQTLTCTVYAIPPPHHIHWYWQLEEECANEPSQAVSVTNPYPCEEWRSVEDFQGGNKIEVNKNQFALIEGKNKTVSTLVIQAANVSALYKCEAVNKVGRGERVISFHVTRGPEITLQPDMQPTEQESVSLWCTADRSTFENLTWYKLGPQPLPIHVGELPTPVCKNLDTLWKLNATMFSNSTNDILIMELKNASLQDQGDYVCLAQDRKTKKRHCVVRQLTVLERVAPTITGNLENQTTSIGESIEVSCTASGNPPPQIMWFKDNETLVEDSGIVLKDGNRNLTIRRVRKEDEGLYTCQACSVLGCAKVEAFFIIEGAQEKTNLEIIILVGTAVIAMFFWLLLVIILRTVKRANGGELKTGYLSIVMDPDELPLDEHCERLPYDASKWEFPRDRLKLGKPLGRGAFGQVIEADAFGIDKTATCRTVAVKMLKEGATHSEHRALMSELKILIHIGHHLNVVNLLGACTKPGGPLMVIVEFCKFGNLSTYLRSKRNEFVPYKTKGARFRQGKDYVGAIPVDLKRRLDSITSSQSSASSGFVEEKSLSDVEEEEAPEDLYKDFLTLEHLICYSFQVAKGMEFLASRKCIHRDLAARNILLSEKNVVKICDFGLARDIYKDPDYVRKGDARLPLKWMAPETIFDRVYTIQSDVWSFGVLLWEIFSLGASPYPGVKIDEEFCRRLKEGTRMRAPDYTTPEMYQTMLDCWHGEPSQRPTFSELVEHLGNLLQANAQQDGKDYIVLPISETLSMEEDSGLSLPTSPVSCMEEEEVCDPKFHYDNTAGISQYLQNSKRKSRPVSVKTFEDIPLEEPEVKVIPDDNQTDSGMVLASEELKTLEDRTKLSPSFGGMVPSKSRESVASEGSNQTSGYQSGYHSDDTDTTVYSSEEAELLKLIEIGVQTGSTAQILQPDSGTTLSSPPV

[9] = molecular target: Vascular endothelial growth factor receptor 2 (Homo sapiens) (UniProt P35968); conditions: at 1 µM
[10] = molecular target: Mast/stem cell growth factor receptor Kit (Homo sapiens) (UniProt P10721); conditions: at 0.1 µM
Mast/stem cell growth factor receptor Kit (Homo sapiens), sequence (P10721 whole entry): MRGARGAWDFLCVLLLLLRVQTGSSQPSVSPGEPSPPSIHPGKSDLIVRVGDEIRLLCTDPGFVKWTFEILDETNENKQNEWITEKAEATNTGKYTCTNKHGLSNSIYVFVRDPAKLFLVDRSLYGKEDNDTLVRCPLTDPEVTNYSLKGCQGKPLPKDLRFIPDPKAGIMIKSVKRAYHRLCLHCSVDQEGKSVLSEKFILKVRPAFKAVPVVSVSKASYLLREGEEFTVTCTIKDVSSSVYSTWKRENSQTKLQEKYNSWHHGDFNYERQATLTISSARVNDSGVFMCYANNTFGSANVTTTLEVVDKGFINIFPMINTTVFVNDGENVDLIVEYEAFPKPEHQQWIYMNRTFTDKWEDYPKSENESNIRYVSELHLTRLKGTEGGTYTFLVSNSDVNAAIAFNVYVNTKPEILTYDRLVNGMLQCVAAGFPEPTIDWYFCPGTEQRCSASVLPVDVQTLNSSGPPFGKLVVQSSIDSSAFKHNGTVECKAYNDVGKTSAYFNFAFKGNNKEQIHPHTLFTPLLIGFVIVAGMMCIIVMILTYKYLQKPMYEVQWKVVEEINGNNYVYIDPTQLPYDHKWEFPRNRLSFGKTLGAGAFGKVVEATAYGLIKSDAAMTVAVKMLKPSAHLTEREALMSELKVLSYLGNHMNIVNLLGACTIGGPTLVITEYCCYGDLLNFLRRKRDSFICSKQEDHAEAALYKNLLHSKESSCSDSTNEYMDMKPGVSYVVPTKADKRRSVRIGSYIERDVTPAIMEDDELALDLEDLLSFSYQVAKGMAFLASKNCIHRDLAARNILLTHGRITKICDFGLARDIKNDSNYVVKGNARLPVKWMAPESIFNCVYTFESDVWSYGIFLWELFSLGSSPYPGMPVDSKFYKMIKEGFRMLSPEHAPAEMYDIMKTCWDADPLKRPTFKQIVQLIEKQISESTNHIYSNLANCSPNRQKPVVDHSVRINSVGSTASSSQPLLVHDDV

[11] = molecular target: Mast/stem cell growth factor receptor Kit (Homo sapiens) (UniProt P10721); conditions: at 1 µM
[12] = test system: Mast/stem cell growth factor receptor Kit (Homo sapiens), P10721 [D816V]; conditions: at 0.1 µM
Mast/stem cell growth factor receptor Kit (Homo sapiens), P10721 [D816V], sequence (P10721 whole entry D816V): as the sequence (P10721 whole entry) above, with D816V counted along it

[13] = test system: Mast/stem cell growth factor receptor Kit (Homo sapiens), P10721 [D816V]; conditions: at 1 µM
[14] = test system: Mast/stem cell growth factor receptor Kit (Homo sapiens), P10721 [T670I]; conditions: at 0.1 µM
Mast/stem cell growth factor receptor Kit (Homo sapiens), P10721 [T670I], sequence (P10721 whole entry T670I): as the sequence (P10721 whole entry) above, with T670I counted along it

[15] = test system: Mast/stem cell growth factor receptor Kit (Homo sapiens), P10721 [T670I]; conditions: at 1 µM
[16] = test system: Mast/stem cell growth factor receptor Kit (Homo sapiens), P10721 [V560G]; conditions: at 0.1 µM
Mast/stem cell growth factor receptor Kit (Homo sapiens), P10721 [V560G], sequence (P10721 whole entry V560G): as the sequence (P10721 whole entry) above, with V560G counted along it

[17] = test system: Mast/stem cell growth factor receptor Kit (Homo sapiens), P10721 [V560G]; conditions: at 1 µM
[18] = molecular target: Tyrosine-protein kinase Lck (Homo sapiens) (UniProt P06239); conditions: at 0.1 µM
Tyrosine-protein kinase Lck (Homo sapiens), sequence (P06239 2-509 limits assumed): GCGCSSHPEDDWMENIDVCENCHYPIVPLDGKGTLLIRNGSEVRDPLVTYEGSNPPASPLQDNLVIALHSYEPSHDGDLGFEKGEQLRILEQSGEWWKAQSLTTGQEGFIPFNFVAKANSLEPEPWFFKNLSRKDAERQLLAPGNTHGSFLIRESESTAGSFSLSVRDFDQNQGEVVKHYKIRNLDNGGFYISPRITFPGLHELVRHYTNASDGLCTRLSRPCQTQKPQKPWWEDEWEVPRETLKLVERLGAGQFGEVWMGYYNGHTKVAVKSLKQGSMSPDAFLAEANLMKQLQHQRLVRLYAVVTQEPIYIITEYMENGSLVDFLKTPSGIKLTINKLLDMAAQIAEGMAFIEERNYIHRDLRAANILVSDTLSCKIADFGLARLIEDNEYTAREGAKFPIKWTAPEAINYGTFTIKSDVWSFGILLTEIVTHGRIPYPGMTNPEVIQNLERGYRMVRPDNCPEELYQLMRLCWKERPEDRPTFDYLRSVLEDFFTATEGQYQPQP

[19] = molecular target: Tyrosine-protein kinase Lck (Homo sapiens) (UniProt P06239); conditions: at 1 µM
[20] = molecular target: Leukocyte tyrosine kinase receptor (Homo sapiens) (UniProt P29376); conditions: at 0.1 µM
Leukocyte tyrosine kinase receptor (Homo sapiens), sequence (P29376 whole entry): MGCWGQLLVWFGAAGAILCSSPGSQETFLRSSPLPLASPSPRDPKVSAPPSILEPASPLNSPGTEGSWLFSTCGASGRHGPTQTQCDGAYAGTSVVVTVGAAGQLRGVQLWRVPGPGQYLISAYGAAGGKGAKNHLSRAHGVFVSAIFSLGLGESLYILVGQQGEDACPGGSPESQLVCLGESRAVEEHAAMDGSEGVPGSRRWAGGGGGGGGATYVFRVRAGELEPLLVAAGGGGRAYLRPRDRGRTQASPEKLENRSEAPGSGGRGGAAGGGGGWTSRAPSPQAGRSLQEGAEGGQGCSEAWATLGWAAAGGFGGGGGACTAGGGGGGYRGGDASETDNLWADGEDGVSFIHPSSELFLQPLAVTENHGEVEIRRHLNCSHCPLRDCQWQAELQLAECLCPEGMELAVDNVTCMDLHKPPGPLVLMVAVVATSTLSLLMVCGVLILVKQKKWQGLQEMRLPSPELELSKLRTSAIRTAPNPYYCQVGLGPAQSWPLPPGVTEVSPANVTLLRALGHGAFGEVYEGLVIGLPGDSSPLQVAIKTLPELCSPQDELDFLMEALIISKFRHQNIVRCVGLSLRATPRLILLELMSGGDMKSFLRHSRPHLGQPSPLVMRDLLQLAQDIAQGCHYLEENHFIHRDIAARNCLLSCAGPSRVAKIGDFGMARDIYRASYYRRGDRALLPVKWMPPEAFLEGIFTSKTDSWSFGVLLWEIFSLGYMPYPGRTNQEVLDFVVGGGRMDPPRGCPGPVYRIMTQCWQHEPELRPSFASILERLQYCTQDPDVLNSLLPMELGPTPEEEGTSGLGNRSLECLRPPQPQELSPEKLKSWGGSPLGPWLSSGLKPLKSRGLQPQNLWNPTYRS

SMILES | inhibition [1] | inhibition [2] | inhibition [3] | inhibition [4] | inhibition [5] | inhibition [6] | inhibition [7] | inhibition [8] | inhibition [9] | inhibition [10] | inhibition [11] | inhibition [12] | inhibition [13] | inhibition [14] | inhibition [15] | inhibition [16] | inhibition [17] | inhibition [18] | inhibition [19] | inhibition [20]
NC(=O)c1cc(-c2ccc(F)cc2)cc(-c2ccncc2)c1N | -0.8% | 3.49% | 12.2% | 1.44% | 1.06% | -0.87% | -2.1% | 6% | 6.66% | 11.9% | 46.7% | 2.24% | 4.8% | 4.07% | 8.15% | -2.86% | 1.74% | 2.03% | 7.42% | 3.88%
NC(=O)Cc1ccccc1Oc1nccc(-c2c(-c3ccc(F)cc3)ncn2C2CCNCC2)n1 | 1% | 2.63% | -2.73% | 0.56% | -0.85% | -1.1% | 0.74% | 1.89% | 3.48% | 1.71% | 0.35% | 0.95% | -1.59% | -0.35% | -1.27% | 0.54% | -3.43% | 1.45% | 1.06% | 3.35%
O=C1Nc2ccccc2/C1=C/Nc1ccc(-n2cncn2)cc1 | 4.51% | 5.01% | 29.9% | 0.53% | 0.69% | -1.1% | 6.49% | 7.9% | 37.3% | 21.5% | 75.9% | 4.37% | 8.01% | 8.82% | 47.4% | -2.32% | 10.2% | 3.98% | 9.02% | 3.3%
c1ccc(Oc2ccc(Nc3ncc(-c4ccccc4)o3)cc2)cc1 | 2.13% | 0.76% | 3.56% | 1.66% | 1.65% | -0.5% | 4.13% | 4.37% | 3.48% | 3.26% | 19.9% | -0.64% | -0.49% | 2.73% | 5.55% | -0.1% | 5.53% | 2.67% | 2.2% | 1.67%
Fc1ccc(-c2nc3n(c2-c2ccncc2)CCS3)cc1 | -1.9% | 2.03% | 4.76% | 0.84% | 1.07% | -4.98% | -4.14% | 5.19% | 8.03% | 5.12% | 2.15% | 4.1% | 1.39% | 2.38% | 2.22% | 0.09% | -0.72% | -2.03% | 1.29% | 1.98%
CCC(=O)Nc1ccc(C)c(-c2ccc(C(=O)NCC3CC3)cc2)c1 | -0.1% | 2.44% | 4.69% | 1.7% | 1.15% | -1.95% | -0.85% | 3.67% | 9.29% | 4.93% | 4.74% | -1.54% | 5.31% | 2.5% | 3.87% | -0.17% | -1.72% | 2.57% | 5.27% | 4.98%
CN(C)c1ccc2c(c1)/C(=C/Nc1ccc(S(N)(=O)=O)cc1)C(=O)N2 | 3.68% | 0.51% | 14.2% | 0.74% | 2.09% | -0.16% | 20.4% | 14.6% | 53.6% | 4.04% | 28.4% | 1.55% | 3.22% | 3.39% | 10% | -1.48% | -1.72% | 2.35% | 12.7% | 0.81%
NC(=O)c1ccc(Oc2nccc(-c3c(-c4ccc(F)cc4)ncn3C3CCNCC3)n2)cc1 | 2.32% | 3.88% | 0.7% | 2.78% | 3.18% | -0.36% | -0.92% | 4.96% | 9.7% | 7.24% | 6.05% | 4.42% | 4.25% | 1.23% | 1.77% | -1.86% | 0.03% | 5.07% | 4.88% | 4.02%
CCc1nccc2c1nc(-c1nonc1N)n2CC | 1.25% | 0.52% | -2.63% | 3.71% | 2.91% | 0% | 0.61% | 5.64% | 17.7% | 0.21% | 0.89% | 0.61% | -2.34% | -0.13% | -2.18% | 3.98% | 0.88% | 0.67% | 6.3% | 6.17%
COc1ccc(-c2ccc3c(NC(=O)C4CC4)n[nH]c3n2)cc1 | 2.25% | 2.09% | 10.9% | -0.18% | -0.27% | -1% | 0.12% | 0.66% | 3.4% | 0.69% | 6.98% | 3.21% | 2.92% | 0.56% | 3.21% | 4.61% | 2.87% | -0.02% | 3.64% | 1.94%
O=C(Nc1n[nH]c2cc(-c3cc(F)ccc3F)ccc12)C1CC1 | 7.94% | 3.49% | 8.44% | 1.64% | 1.73% | -0.26% | -0.99% | 6.28% | 12% | 4.01% | 7.05% | 1.5% | 3.88% | 2.63% | 3.43% | 1.22% | 1.15% | 1.37% | 6.57% | 6.64%
COc1ccc2cc(-c3c(-c4ccncc4)nc(-c4ccc(S(C)(=O)=O)cc4C)n3C)ccc2c1 | 1.36% | 5.05% | 11.1% | 1.62% | 1.45% | -0.96% | -0.93% | 10.7% | 47.8% | 5.09% | 4.85% | 1.65% | 4.38% | 2.6% | 4.5% | 1.82% | -0.08% | 1.82% | 8.97% | 3.22%
CS(=O)(=O)CCNCc1ccc(-c2ccc3ncnc(Nc4ccc(OCc5ccccc5)c(Br)c4)c3c2)o1 | -2.69% | 3.52% | 3.08% | 1.19% | -1.02% | -5.54% | -5.98% | 10.1% | 11.1% | 3.38% | 3.91% | 4.87% | 2.18% | 2.66% | 1.79% | -3.28% | -1.19% | 0.4% | 4.79% | 2.96%
